The values below come from PubChem BioAssay AID720706 (Broad Institute, 2013).

About 5,500 (1.6%) of roughly 350,000 compounds were called active.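 Rule for the calls: active = significant combined selectivity score with lowered wild-type GFP, culture density cut under 30%, mutant RFP and density less affected; inactive = any of these conditions unmet.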 This excerpt belongs to a sample that is enriched for actives.

The assay is described as follows: reduced GFP signal of wild-type E. coli, primary screen, bacterial rRNA inhibitor project, GFP/RFP fluorescence, OD600, single point (AID 720706). The following applies: E. coli WT GFP vs humanized-ribosome RFP mutants, 24 h; GFP signal change (wild-type ribosome): stronger effect = lower value, DMSO median 0, no signal -100; OD600 change: measured here: OD600 growth, DMSO median 0, no signal -100; RFP signal change: measured here: RFP humanized mutant strains, DMSO median 0, no signal -100, concentration not given here.
For the compound `CC(=O)Nc1ccc2c(c1)CC(=O)N(C)C[C@H](C)[C@H](CN(C)S(C)(=O)=O)O2`, the GFP signal change (wild-type ribosome) was 0.68% (inactive), the OD600 change is 1.91% and the RFP signal change worked out at 0.168%.
The like results for `CCn1c(C)c(C)c2cc(C(=O)N3CCN(c4cccc(C)c4C)CC3)ccc21` were, in that order, 13.4% (inactive), -10.1% and 8.15%.
Consider `O=C(N[C@@H](Cc1ccccc1)C(=O)OCc1ccccc1)c1nc[nH]c1C(=O)NC1CCNCC1`, for which the GFP signal change (wild-type ribosome) is -20.9% (active), the OD600 change is -8.38% and the RFP signal change stood at -3.23%.
Consider `Cc1cc([N+](=O)[O-])ccc1NS(=O)(=O)c1ccccc1`, for which the GFP signal change (wild-type ribosome) was -10.6% (inactive), the OD600 change was -35.5% and the RFP signal change is -7.16%.
The like results for `CN1c2ccc(-c3ccc(C#N)cc3)cc2[C@@H]2[C@@H](CCN2C(=O)C2CCCCC2)[C@H]1CO` were, in that order, -6.99% (inactive), -10.9% and 6.2%.
Taken in the same sequence, the figures for `O=C(CN1CCOCC1)Nc1cccc([N+](=O)[O-])c1` were 31.7% (inactive), 26.8% and 1.38%.
The like results for `O=C(c1ccc(F)cc1)N1CC(=O)N2[C@H](CO)[C@H](c3ccc(-c4ccccc4F)cc3)[C@@H]2C1` were, in that order, 0.409% (inactive), -9.64% and 3.17%.
Regarding `CCCCNC(=O)C1(O)c2ccccc2NC(=O)N1c1ccc(Cl)cc1` (stereo not given), the GFP signal change (wild-type ribosome) is -25.8% (active), the OD600 change amounted to -20.4% and the RFP signal change was 0.114%.
The like results for `CC(=O)Nc1ccc(NC(=O)CSc2nnnn2-c2ccccc2F)cc1` were, in that order, 4.89% (inactive), 2.23% and -0.743%.
The like results for `Cn1cc(CCC(=O)NC2CC2)c2ccccc21` were, in that order, 4.27% (inactive), 10.1% and -0.645%.
The like results for `C[C@@H]1CN([C@H](C)CO)C(=O)c2cc(NC(=O)C3CCCCC3)ccc2O[C@@H](C)CCCCO[C@H]1CN(C)S(C)(=O)=O` were, in that order, -1.08% (inactive), 0.309% and -2.76%.
For `CCOC(=O)N1CCN(C(=O)c2ccccc2N(Cc2ccccc2)S(=O)(=O)c2ccc(OC)cc2)CC1`, the GFP signal change (wild-type ribosome) was -25.8% (active), the OD600 change is -20.1% and the RFP signal change was 0.913%.
With `O=C(O)c1[nH]c2ccccc2c1C(c1cccc(O)c1)c1c(C(=O)O)[nH]c2ccccc12`, the GFP signal change (wild-type ribosome) is -25.6% (active), the OD600 change was -18.5% and the RFP signal change was 8.53%.
Taken in the same sequence, the figures for `Cc1onc(-c2c(F)cccc2Cl)c1C(=O)Nc1cccc(S(=O)(=O)N2CCCCC2)c1` were -6.88% (inactive), -20.2% and -1.93%.
The like results for `S=C(NCCc1ccccc1)NCC1CCCO1` (stereo not given) were, in that order, 8.89% (inactive), 4.83% and -3.48%.
The like results for `CCOCCCNC(=O)C1(O)c2cc(Br)ccc2NC(=O)N1c1ccc(C)c(C)c1` (stereo not given) were, in that order, 4.8% (inactive), 3.91% and 0.676%.
For the compound `COc1ccc(OC)c(-c2csc(NC(=O)C3=NNC(=O)CC3)n2)c1`, the GFP signal change (wild-type ribosome) is -21.6% (inactive), the OD600 change was -29.6% and the RFP signal change is -5.17%.
For `COc1cccc(C(=O)N2C[C@@H]3[C@H](c4ccccc42)[C@H](CO)N3Cc2ccccc2F)c1`, the GFP signal change (wild-type ribosome) was -8.84% (inactive), the OD600 change was determined as -21.6% and the RFP signal change was 1.94%.
Taken in the same sequence, the figures for `COc1ccc(NC(=O)Nc2cccc3c2O[C@@H](CN(C)S(=O)(=O)c2cn(C)cn2)[C@H](C)CN([C@@H](C)CO)C3=O)cc1` were -1.33% (inactive), -1.5% and -0.415%.
Taken in the same sequence, the figures for `O=C(c1cccc(F)c1)N1C[C@H]2[C@@H](c3ccccc31)[C@@H](CO)N2C(=O)Cc1ccccc1` were 2.22% (inactive), 9.86% and -2.34%.
Taken in the same sequence, the figures for `COc1ccc2nc(NC(=O)NC3CCCCC3)sc2c1` were -22.5% (active), -17.5% and 7.27%.
Take `Cc1cc(C(=O)COC(=O)C2CC2)c(C)n1-c1ccc(F)cc1`: the GFP signal change (wild-type ribosome) is -25.1% (active), the OD600 change is -8.48% and the RFP signal change came to -5.46%.
With `O=C(Nc1ccccc1)Oc1cccc2cccnc12`, the GFP signal change (wild-type ribosome) was 7.63% (inactive), the OD600 change was 14.2% and the RFP signal change is 1.55%.
The like results for `O=C(C[C@H]1CC[C@@H]2[C@H](COC[C@@H](O)CN2Cc2cccc(-c3ccncc3)c2)O1)N1CCOCC1` were, in that order, -1.04% (inactive), 0.357% and -4.81%.
The like results for `Cc1ccc(-c2ccc([C@H]3[C@H]4CN(S(=O)(=O)c5cccc(F)c5)CC(=O)N4[C@H]3CO)cc2)cc1` were, in that order, 1.77% (inactive), 8.11% and -0.692%.
Taken in the same sequence, the figures for `O=[N+]([O-])c1cccc(/C=N/Nc2ncc(Br)cn2)c1` were 14.8% (inactive), 23.4% and 1.61%.
Turning to `CCC(C)CN1C(=O)CN(S(C)(=O)=O)CC1(C)C(=O)Nc1ccc2c(c1)OCCO2` (stereo not given), the GFP signal change (wild-type ribosome) is 11.4% (inactive), the OD600 change was 6.25% and the RFP signal change was 0.462%.
The like results for `COc1ccc(CCNc2cc(N3CCN(C(=O)c4ccccc4OC)CC3)ccc2[N+](=O)[O-])cc1OC` were, in that order, 2.05% (inactive), -0.295% and 6.64%.
Taken in the same sequence, the figures for `CCCC#Cc1ccc([C@@H]2[C@@H](CO)N3C(=O)CN(C(=O)Nc4ccc(F)cc4)C[C@@H]23)cc1` were -0.84% (inactive), -38.9% and 19.5%.
The like results for `O=C(Nc1cccc(Cl)c1)N1C[C@@H]2[C@H](c3ccccc31)[C@H](CO)N2Cc1ccncc1` were, in that order, -19.3% (active), -14% and 2.23%.
Consider `COc1ccc2c3c(n(C)c2c1)[C@H](CO)N(Cc1ccccc1)CC31CCN(C)CC1`, for which the GFP signal change (wild-type ribosome) is 0.784% (inactive), the OD600 change worked out at 7.81% and the RFP signal change is 2.48%.
For `CCCNC(=O)N1[C@H](CO)[C@@H](c2ccc(-c3ccc(C(=O)N(C)C)cc3)cc2)[C@@H]1C#N`, the GFP signal change (wild-type ribosome) was 6.87% (inactive), the OD600 change came to 16.3% and the RFP signal change is -2.83%.
On to `C[C@H](CO)N1C[C@H](C)[C@H](CN(C)C(=O)Nc2cccc3ccccc23)OCCCC[C@H](C)Oc2ccc(NC(=O)Nc3ccc4c(c3)OCO4)cc2C1=O`, for which the GFP signal change (wild-type ribosome) was 2.1% (inactive), the OD600 change was 5.33% and the RFP signal change turned out to be -1.79%.
With `C[C@@H]1CN([C@@H](C)CO)S(=O)(=O)c2ccc(/C=C/c3ccccc3)cc2O[C@@H]1CN(C)C(=O)Nc1cc(F)ccc1F`, the GFP signal change (wild-type ribosome) was -1.81% (inactive), the OD600 change is 7.09% and the RFP signal change is -0.095%.
On to `O=C(CN1CCCCC1)NC(=O)Nc1ccccc1F`, for which the GFP signal change (wild-type ribosome) was 20.5% (inactive), the OD600 change was 19.5% and the RFP signal change is 2.38%.
Taken in the same sequence, the figures for `O=C(C[C@H]1C[C@H]2c3cc(NC(=O)C4CCOCC4)ccc3O[C@H]2[C@@H](CO)O1)NCC1CC1` were 2.89% (inactive), 8.38% and -2.18%.
As for `Cc1cc(=O)[nH]c(N/N=C/c2c(C)nn(-c3ccccc3Cl)c2Cl)n1`, the GFP signal change (wild-type ribosome) is -2.91% (inactive), the OD600 change is 6.48% and the RFP signal change came out at -1.95%.
`COc1ccc(NC(=O)N(C)C[C@H]2Oc3ccc(NC(=O)Nc4ccc5c(c4)OCO5)cc3C(=O)N([C@H](C)CO)C[C@H]2C)cc1`: the GFP signal change (wild-type ribosome) is 0.515% (inactive), the OD600 change was found to be 4.81% and the RFP signal change is 0.195%.
Consider `O=[N+]([O-])c1cc(Br)c(O)c(/C=N/Nc2nc3ccccc3s2)c1`, for which the GFP signal change (wild-type ribosome) was -26.6% (active), the OD600 change was -18.1% and the RFP signal change was 3.75%.
The like results for `CC1CCN(C(=S)NC(=O)c2ccccc2Br)CC1` were, in that order, 6.21% (inactive), 4.62% and -0.105%.
